# Results filed as inconclusive are left out. Values without a mark were called inactive. Active and inactive are the calls of the source. Calls come from the whole dose curve; as a rule, active = well fitted activation curve with a large enough effect; inconclusive = small, poorly fitted or top-dose-only effect; inactive = no such curve, though single readings can be large or run the other way.
# Experiment: qHTS assay for re-activators of p53 using a Luc reporter: Hit Validation; note: nearly all actives have a fitted effect of over 75% in size; for activation: 0% is about no effect
# Conditions: p53-responsive luciferase reporter cells, luminescence, H1299 line expressing heat-sensitive Ala138Val p53; series mostly up to 46.1 µM; activation: at the top concentration
# In short: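 H1299 (p53-null) cells stably carrying p53-A138V and a BP100-luciferase reporter, 1000 cells/well, treated 24 h at 37 deg C. Compounds at several concentrations, 1:5 dilution; nocodazole control; luminescence read after 10 min with detection reagent.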
# Potency is the fitted concentration of half-maximal effect.
SMILES,activation [%],Potency
CCc1ccc(-n2cc(-c3ccc([N+](=O)[O-])cc3)[nH]c2=S)cc1,-89.6,
CCOc1ccc2cc(C#N)c(SCC(=O)OC)nc2c1,,2.91 µM (active)
CCOC(=O)c1c(C)[nH]c(C(=O)CSc2ccccc2)c1C,,0.517 µM (active)
C/C(=N\NC(=O)c1ccccc1)c1ccc(NC(=O)c2cccs2)cc1,-2.6,
c1ccc(-n2ncc3c(N4CCCCC4)ncnc32)cc1,,1.16 µM (active)
C/C(Cn1nnc([N+](=O)[O-])n1)=N\NC(=O)c1ccc(C)cc1,26.6,
CCOC(=O)C1CCN(S(=O)(=O)Cc2ccccc2)C1=O (stereo not drawn),0.521,
Cn1c(-c2ncc(F)cc2F)cc2onc(-c3c(F)cccc3Cl)c2c1=O,,2.59 µM (active)
COc1ccc2cnn(CCOc3ccccc3)c(=O)c2c1OC,,1.03 µM (active)
O=C(Cc1ccccc1)Nc1ccc(NC(=O)c2cccnc2)cc1,12,
CNC(=S)N/N=C/c1cc(Br)cc(Br)c1O,-9.38,
Cc1ccsc1/C=C(\C#N)C(=O)Nc1c(C)n(C)n(-c2ccccc2)c1=O,-19.8,
COc1cccc(NC(=O)CSC2=C(C#N)C(c3ccco3)C3=C(CCCC3=O)N2)c1 (stereo not drawn),8.33,
Cc1cccc(NC(=O)/C=C/c2ccc([N+](=O)[O-])s2)c1,-39.1,
Cc1ccsc1/C=N/Nc1nc2ccccc2[nH]1,,1.3 µM (active)
Cc1ccc2c(c1)sc1nc(=O)n(-c3cccc(Cl)c3)c(=O)n12,,8.2 µM (active)
Cc1ccc2nc(NC(=O)c3ccc(Cl)s3)sc2c1,,0.731 µM (active)
CCc1nnc(NC(=O)/C=C/c2ccco2)s1,,20.6 µM (active)
C=CCNc1nc(-c2cc3ccccc3o2)cs1,,0.651 µM (active)

SMILES,activation [%],Potency
COc1ccc(-n2cnc3c(cnn3CCC#N)c2=N)cc1,25.5,
CCOCC(=O)Nc1nc2ccc(OCC)cc2s1,,16.4 µM (active)
O=C(Nc1ccc(-c2nc3cc(Cl)ccc3c(=O)o2)cc1)c1ccco1,-4.69,
Fc1ccccc1/C=C/c1ccc2ccccc2n1,,0.731 µM (active)
COc1cc(C(=O)NCC(=O)Nc2c(C)cccc2C)ccc1OCc1ccccc1,-7.81,
Cc1ccc(C(=O)Nc2cnc3sc(C)nn3c2=O)cc1,,6.51 µM (active)
O=C(NC(=S)Nc1ccccc1Br)C1CCCCC1,,20.6 µM (active)
COc1cccc(N(C(=O)c2nc3nccc(C)n3n2)c2nc3ccccc3s2)c1,,7.31 µM (active)
O=C(CSc1ccccc1)Nc1ccc(-c2nc3ccccc3[nH]2)cc1,76.6,
COc1cccc(-c2nc3cc(C)ccc3o2)c1,,0.411 µM (active)
CCc1ccc(N=c2c([N+](=O)[O-])nn(-c3ccccc3)n2O)cc1,,9.2 µM (active)
NC(N)=Nc1nc(C2COc3ccccc3O2)cs1 (stereo not drawn),,4.11 µM (active)
COc1ccc(-c2csc(NCc3ccco3)n2)cc1C,,18.4 µM (active)
c1ccc(Oc2cc(-n3cncn3)ncn2)cc1,30.2,
O=C(NCC(=O)N1CCN(c2ncccn2)CC1)c1ccc(F)cc1,18.2,
Cc1cc(/C=N/Nc2ncnc(N)c2[N+](=O)[O-])c(C)n1-c1ccccc1,,0.092 µM (active)
O=C(CSc1nnc(-c2ccc3c(c2)OCCO3)o1)N1CCCC1,,7.31 µM (active)
Cc1cs/c(=N/C(=S)Nc2ccccc2)n1C,,1.84 µM (active)
Cc1ccc(NC(=S)NCC2CCCO2)c(OC(F)F)c1 (stereo not drawn),30.7,

# Reference: PubChem BioAssay AID624305 (National Center for Advancing Translational Sciences (NCATS), 2012)
